# SW480 rereplic: A quantitative high throughput screen for small molecules that induce DNA re-replication in SW480 colon adenocarcinoma cells | SW480 DNA re-replication, Hoechst DNA content imaging, 48 h | Potency, µM (titrated, usually from 46.1 µM), for the others: at the highest dose re-replication activation, hits mostly activators | actives 1.8% (n = 340,000); further: potency means the concentration at half of the fitted maximal effect; % of control where 0% means no effect; nearly all actives have a fitted effect of over 55% in size
#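 Image-based read-out: total Hoechst fluorescence of nuclei (405 nm excitation, 500-530 nm emission), with hits raising the fraction of high-intensity nuclei. SW480 colon cells incubated 48 hr with compounds at 37 C.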
# IL-1B inflam inh: qHTS for Inhibitors of Inflammasome Signaling: IL-1-beta AlphaLISA Primary Screen. THP-1 LPS/ATP IL-1B secretion, AlphaLISA, 16 h; stronger effect = lower value. activity change, % at 57.5 µM. actives 4.7% (n = 360,000). AID 743279, 2014; in the data active means activity change below about -50%; inconclusive means mostly about -30% to -49%; further: on the % scale 0 is the no-effect control and ±100 the full control effect
#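 Secreted IL-1B measured by AlphaLISA bead assay after 16 h compound exposure of THP-1 cells; compounds (final up to 57.5 uM) added 1 h before LPS (250 ng/mL) and ATP (1.25 mM) stimulation; lower signal means less secretion.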
# TDP1 cell noCPT: qHTS for Inhibitors of human tyrosyl-DNA phosphodiesterase 1 (TDP1): qHTS in cells in absence of CPT | DT40 Tdp1-/- hTDP1 cells, no CPT, ATP luminescence, 48 h | Potency, µM (series often up to 46.2 µM), without a hit: at the highest dose activity change, negative = growth inhibition, most hits filed as inhibitors | actives 15% (n = 420,000) | AID 686978, 2013; further: potency means the concentration at half of the fitted maximal effect; on the % scale 0 is the no-effect control and ±100 the full control effect; nearly all actives have a fitted effect of over 55% in size
#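 Readout: luminescence from CellTiter-Glo after 30 min in the dark at RT. Cells: DT40 Tdp1-/- with stable hTDP1, 400/well. Exposure: compounds alone, ≥48 hr, 37 °C.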
# Chronic BCR inh: qHTS Assay to Find Inhibitors of Chronic Active B-Cell Receptor Signaling. actives 0.05% (n = 340,000). Potency, µM (top dose mostly 46.1 µM), inactives show at the highest dose activity change, negative = inhibition, most hits filed as inhibitors. ABC-DLBCL IkBa-CBG/CBR reporter, luminescence ratio, 4 h; active means well fitted inhibition curve with a large enough effect in the signal ratio, with a control signal flat, not every such curve was filed as active; inconclusive means small, poorly fitted or top-dose-only effect, or effect the other way, or a change in a side signal; the % refers to the signal ratio;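 further: potency means the concentration at half of the fitted maximal effect; plate controls were basal doxycycline-induced cells for no effect and cells given 10 µM MG132 for full effect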
#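 Doxycycline induced both beetle luciferases in TMD8 lymphoma cells; IKK-driven degradation limits the IkappaBalpha-fused green signal, while red luminescence normalises for cell number and nonspecific effects. Compounds tested up to 46 uM, 4 hrs.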
# MCF10A rerep: A quantitative high throughput screen for small molecules that induce DNA re-replication in MCF 10a normal breast cells | Potency, µM (highest dose often 46.1 µM), for inactives: top-dose activity, positive = re-replication, usual class: activators | actives 2.9% (n = 350,000) | MCF 10A DNA re-replication, Hoechst nuclear intensity, 48 h; further: potency means the concentration at half of the fitted maximal effect; % of control where 0% means no effect; nearly all actives have a fitted effect of over 50% in size
# DT40 TDP1 CPT: qHTS for Inhibitors of human tyrosyl-DNA phosphodiesterase 1 (TDP1): qHTS in cells in presence of CPT | AID 686979, 2013 | chicken DT40 Tdp1-/-;hTDP1 cells + 20 nM CPT, ATP luminescence, 48 h | actives 12% (n = 420,000) | Potency, µM (titrated, usually from 46.2 µM), inactives show at the highest dose activity change, negative = growth inhibition, actives largely listed as inhibitors; further: potency means the concentration at half of the fitted maximal effect; on the % scale 0 is the no-effect control and ±100 the full control effect; nearly all actives have a fitted effect of over 55% in size
#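 Chicken DT40 Tdp1-/- cells complemented with human TDP1, 400 cells/well, exposed to compounds plus 20 nM camptothecin for at least 48 h at 37 C; viability read as ATP content by CellTiter-Glo luminescence.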
# Starred values were filed as active, the others as inactive; ? = inconclusive; / = no result shown; [ ] = another dose, or the depositor's remark. An excerpt weighted towards active compounds, which were near 19% of everything screened. Unless noted, the call rests on the fitted dose curve; in most records, active means well fitted curve in the direction sought with a large enough effect; inconclusive means small, poorly fitted or top-dose-only effect, or another doubt; inactive means no such curve, though single readings can be large; an effect the other way counts as inactive or inconclusive.
SMILES,SW480 rereplic,IL-1B inflam inh,TDP1 cell noCPT,Chronic BCR inh,MCF10A rerep,DT40 TDP1 CPT
CCOC(=O)c1c(NC(=O)CSc2nc3ccccc3[nH]2)sc2c1CC(C)(C)NC2(C)C,16µM*,-51*,?,?,?,?
O=C(COC(=O)[C@@H]1CCCN1C(=O)c1cccs1)Nc1cccc(Cl)c1,7%,0,-1%,0%,5%,-18%
CCCCCCN(C(=O)CCCCCN1C(=O)NC(c2ccc(-c3ccccc3)cc2)C(C(=O)OCc2ccccc2)=C1C)C(C(=O)NCCCC)c1ccc(-c2ccccc2)cc1 (centres undefined),/,/,/,0%,/,/
O=C(NCc1ccccc1)C1=C[C@H](c2ccc3c(c2)OCO3)C[C@H](OCc2ccc(CO)cc2)O1,4%,-17,?,/,?,6.5µM*
O=C(Nc1cccc2ccccc12)c1ccc([N+](=O)[O-])o1,?,-97*,26µM*,?,5.8µM*,15µM*
O=C(/C=C1\NC2(CCCC2)Cc2ccccc21)N1CCOCC1,3%,-15,12µM*,-1%,?,12µM*
CC1=NN(c2ccccc2)C(=O)C1N=Nc1ccccc1 (centres undefined),-49%,-7,-21%,-1%,8%,7%
CCOc1cc(NC(=O)c2ccco2)c(OCC)cc1NC(=O)CCc1ccccc1OC,2%,-3,7.3µM*,7%,?,9.2µM*
COc1ccc(CCNC(=O)C(=O)NCC2CCCO2)cc1 (centres undefined),-7%,-5,-23%,?,-10%,-6%
O=C(CN(CCc1ccccc1)Cc1ccccc1)Oc1ccccc1P(=O)(O)O,9%,6,4%,4%,0%,-9%
CCOc1cc(/C=C2\C(=O)ON=C2c2ccccc2)cc(Br)c1O,?,-104*,?,6%,9.2µM*,?
CCCn1c(=O)c2c(nc3n2CCN3Cc2ccco2)n(C)c1=O,-1%,2,0%,?,3%,4%
CCC(C)NC(=O)c1ccc(Cn2c(=O)c3cccn3c3cccnc32)cc1 (centres undefined),/,/,?,/,/,-10%
Cc1[nH]c2ccccc2c1C(=O)/C=C\c1ccccc1Cl,?,-101*,?,4%,?,21µM*
O=C(c1cccc([N+](=O)[O-])c1)N1CCN(CCc2ccncc2)CC1,/,/,-3%,/,/,-11%
C[C@]12CCC(=O)C=C1CC[C@@H]1C2[C@@H](O)C[C@@]2(C)[C@H]1CC[C@]2(O)C(=O)CO (some centres undefined),/,/,?,/,/,1%
O=C(CCc1ccc(S(=O)(=O)NCc2ccccc2)cc1)N1CCN(Cc2ccc3c(c2)OCO3)CC1,4%,?,?,0%,?,32µM*
Cc1cc(C)n2nc(C(=O)OCC(=O)N(C)C3CCS(=O)(=O)C3)nc2n1 (centres undefined),2%,0,7%,1%,2%,8%
Cc1cn2c(=O)cc(COC(=O)c3cccc(NC(=O)COc4ccc(Cl)cc4)c3)nc2s1,/,/,-12%,/,/,-2%
Cc1ccc(S(=O)(=O)N(CC(=O)NCC2CCCO2)C2CCCCC2)cc1 (centres undefined),-4%,0,?,?,3%,-5%
O=S(=O)(Nc1ccc(OC(F)(F)F)cc1)c1ccc(N2CCCCS2(=O)=O)cc1,/,/,21µM*,/,/,21µM*
O=C(Nc1ccc(N2CCOCC2)c(Cl)c1)c1cc2ccccc2o1,3%[9.22 µM],-78*,21µM*,?,13µM*,15µM*
Cc1ccc(S(=O)(=O)/N=C(\N)Nc2nc(C)c3cc(C)c(C)cc3n2)cc1,-5%,-2,?,2%,-2%,23µM*
COc1ccc2cc1Oc1cc3c(cc1OC)CC[N+](C)(C)C3Cc1ccc(cc1)Oc1c(OC)c(OC)cc3c1C(C2)[N+](C)(C)CC3 (centres undefined),0%,/,/,/,2%,/

# Screening results as filed in PubChem BioAssay.
